# Where two headings read alike, the source gives them in different places.
# Experiments:
# Set-up in all cases: species or system human, MV4-11 + K-562 + COLO205 + SK-N-BE2 + OVCAR-8
# CSNK1D = details: read-out: apparent Kd, compound concentrations: 100 nM and 1000 nM (sheet 'Samples'), n = 1
# MAPK9 = details: read-out: apparent Kd, n = 1
# CDK16 = details: read-out: apparent Kd, n = 1
# CHEK1 = details: read-out: apparent Kd, n = 1
# EPHA5 = details: read-out: apparent Kd, compound concentrations: 100 nM and 1000 nM (sheet 'Samples'), n = 1
# MARK3 = details: read-out: apparent Kd, n = 1
# PIP4K2C = details: read-out: apparent Kd, n = 1
# RPS6KA4 = details: read-out: apparent Kd, n = 1
# STK4 = details: read-out: apparent Kd, n = 1
# ATM = details: read-out: apparent Kd, compound concentrations: 100 nM and 1000 nM (sheet 'Samples'), n = 1
# CAMKK2 = details: read-out: apparent Kd, compound concentrations: 100 nM and 1000 nM (sheet 'Samples'), n = 1
# BCR = details: read-out: apparent Kd; compound concentrations: 100 nM and 1000 nM (sheet 'Samples'), CATDS: 2.0148747001584599E-2; n = 1
# EPHA4 = details: read-out: apparent Kd; compound concentrations: 100 nM and 1000 nM (sheet 'Samples'), CATDS: 2.34305639617714E-2; n = 1
# EPHB2 = details: read-out: apparent Kd; compound concentrations: 100 nM and 1000 nM (sheet 'Samples'), CATDS: 2.84737750154796E-2; n = 1
# EPHB4 = details: read-out: apparent Kd; compound concentrations: 100 nM and 1000 nM (sheet 'Samples'), CATDS: 3.0398268163298901E-2; n = 1
# TNK1 = details: read-out: apparent Kd, compound concentrations: 100 nM and 1000 nM (sheet 'Samples'), n = 1
# PRKACA = details: read-out: apparent Kd; compound concentrations:100 nM and 1000 nM (sheet 'Samples'); n = 1
# PRKACB = details: read-out: apparent Kd; compound concentrations:100 nM and 1000 nM (sheet 'Samples'); n = 1
# PRKAG2 = details: read-out: apparent Kd; compound concentrations:100 nM and 1000 nM (sheet 'Samples'); n = 1
# AURKA = details: read-out: apparent Kd; compound concentrations: 100 nM and 1000 nM (sheet 'Samples'), CATDS: 7.5652675544933198E-2; n = 1
# [1] = compound concentrations:100 nM and 1000 nM (sheet 'Samples')
compound,measurement,setting,value
COc1cccc2c(-c3ccncc3)c(-c3ccc(F)cc3)nn12 [GW468513X],potency estimated from few doses,CSNK1D; CATDS: 0.14597424406190301,52 nM
same,potency estimated from few doses,"MAPK9; compound concentrations: 100 nM and 1000 nM (sheet 'Samples'), CATDS: 6.8874136988771595E-2",218 nM
O=C(O)C(F)(F)F.O=C(O)C(F)(F)F.O=c1[nH]ccc2nc(N[C@@H]3CCCNC3)nc(Nc3ccc(S(=O)(=O)N4CCOCC4)cc3)c12.O=c1[nH]ccc2nc(N[C@@H]3CCCNC3)nc(Nc3ccc(S(=O)(=O)N4CCOCC4)cc3)c12 [GSK2177277A],potency estimated from few doses,"CDK16; compound concentrations: 100 nM and 1000 nM (sheet 'Samples'), CATDS: 2.61766261640392E-2",32 nM
same,potency estimated from few doses,"CHEK1; compound concentrations: 100 nM and 1000 nM (sheet 'Samples'), CATDS: 1.19973934343878E-2",166 nM
same,potency estimated from few doses,CSNK1D; CATDS: 1.4345830153399601E-2,107 nM
same,potency estimated from few doses,EPHA5; CATDS: 6.3188743096270596E-3,1690 nM
same,potency estimated from few doses,"MARK3; compound concentrations: 100 nM and 1000 nM (sheet 'Samples'), CATDS: 1.6672626063874801E-2",76.4 nM
same,potency estimated from few doses,"PIP4K2C; compound concentrations: 100 nM and 1000 nM (sheet 'Samples'), CATDS: 6.0874593504341903E-3",2140 nM
same,potency estimated from few doses,"RPS6KA4; compound concentrations: 100 nM and 1000 nM (sheet 'Samples'), CATDS: 8.4573730907670092E-3",470 nM
same,potency estimated from few doses,"STK4; compound concentrations: 100 nM and 1000 nM (sheet 'Samples'), CATDS: 4.9368785940317003E-2",11.7 nM
CNCC#Cc1c(F)ccc2c1/C(=C/c1[nH]ccc1OC)C(=O)N2.Cl [RO0281601-001],potency estimated from few doses,"CDK16; compound concentrations: 100 nM and 1000 nM (sheet 'Samples'), CATDS: 5.4243920353091599E-2",173 nM
same,potency estimated from few doses,"MAPK9; compound concentrations: 100 nM and 1000 nM (sheet 'Samples'), CATDS: 2.4377657095079101E-2",1310 nM
same,potency estimated from few doses,"MARK3; compound concentrations: 100 nM and 1000 nM (sheet 'Samples'), CATDS: 2.1082964771659999E-2",2280 nM
same,potency estimated from few doses,"RPS6KA4; compound concentrations: 100 nM and 1000 nM (sheet 'Samples'), CATDS: 3.0047903909945699E-2",696 nM
FC(F)(F)c1ccc(-c2ncn(CCCN3CCOCC3)c2-c2ccncc2)cc1 [SB-217780],potency estimated from few doses,"STK4; compound concentrations: 100 nM and 1000 nM (sheet 'Samples'), CATDS: 0.215555066939567",1540 nM
CN(C)CC(O)COc1ccc(Nc2nccc(-c3cnn4nc(N5CCOCC5)ccc34)n2)cc1 (centres unmarked) [GW767488X],potency estimated from few doses,CDK16; [1],262 nM
same,potency estimated from few doses,MAPK9; [1],134 nM
same,potency estimated from few doses,PIP4K2C; [1],1440 nM
COc1cc(Nc2nccc(-c3cnn4ncccc34)n2)cc(OC)c1 [GW801372X],potency estimated from few doses,ATM; CATDS: 3.2681942140962102E-2,274 nM
same,potency estimated from few doses,CAMKK2; CATDS: 1.8078594286366201E-2,1750 nM
same,potency estimated from few doses,"CDK16; compound concentrations: 100 nM and 1000 nM (sheet 'Samples'), CATDS: 1.6995450779384601E-2",2320 nM
same,potency estimated from few doses,CSNK1D; CATDS: 1.8156615660070499E-2,1710 nM
same,potency estimated from few doses,"MAPK9; compound concentrations: 100 nM and 1000 nM (sheet 'Samples'), CATDS: 1.8501615721313099E-2",1580 nM
same,potency estimated from few doses,"PIP4K2C; compound concentrations: 100 nM and 1000 nM (sheet 'Samples'), CATDS: 2.38914066508359E-2",648 nM
COc1cc(Nc2nccc(N3CCC(NC(=O)c4cccc(NC(C)=O)c4)C3)n2)cc(OC)c1OC (centres unmarked) [GSK1379754A],potency estimated from few doses,"PIP4K2C; compound concentrations: 100 nM and 1000 nM (sheet 'Samples'), CATDS: 7.8975813686716995E-2",2090 nM
Cc1ccccc1-n1ncc(C(=O)c2ccccc2)c1N [RO1151248-000],potency estimated from few doses,ATM; CATDS: 4.4938913040114402E-2,302 nM
same,potency estimated from few doses,BCR,1380 nM
same,potency estimated from few doses,CAMKK2; CATDS: 1.8448697661517601E-2,1790 nM
same,potency estimated from few doses,"CHEK1; compound concentrations: 100 nM and 1000 nM (sheet 'Samples'), CATDS: 1.9023399407062401E-2",1630 nM
same,potency estimated from few doses,EPHA4,955 nM
same,potency estimated from few doses,EPHA5; CATDS: 2.3755462861685599E-2,926 nM
same,potency estimated from few doses,EPHB2,640 nM
same,potency estimated from few doses,EPHB4,567 nM
same,potency estimated from few doses,TNK1; CATDS: 3.5283149780083803E-2,439 nM
CCn1c(-c2nonc2N)nc2c(C#CC(C)(C)O)nc(O[C@@H](CN)c3ccccc3)cc21.O=C(O)C(F)(F)F [GSK1007102B],potency estimated from few doses,MARK3; [1],163 nM
same,potency estimated from few doses,PRKACA,37.5 nM
same,potency estimated from few doses,PRKACB,41.1 nM
same,potency estimated from few doses,PRKAG2,121 nM
O=C(O)C(F)(F)F.O=c1[nH]ccc2nc(N[C@@H]3CCNC3)nc(Nc3cc(Cl)cc(Cl)c3)c12 [GSK2188764A],potency estimated from few doses,CHEK1; [1],711 nM
same,potency estimated from few doses,MARK3; [1],153 nM
same,potency estimated from few doses,PRKAG2,632 nM
same,potency estimated from few doses,RPS6KA4; [1],472 nM
same,potency estimated from few doses,STK4; [1],913 nM
CN(c1ccc(NC(=O)NCCN2CCOCC2)cc1)c1ccnc(Nc2ccc(CS(C)(=O)=O)cc2)n1.Cl [GW830365A],potency estimated from few doses,AURKA,444 nM
same,potency estimated from few doses,TNK1; CATDS: 5.9117233589801498E-2,792 nM
CCN(CC)Cc1ccc(Nc2nccc(-c3cnn4ncccc34)n2)cc1 [GW780056X],potency estimated from few doses,"CDK16; compound concentrations: 100 nM and 1000 nM (sheet 'Samples'), CATDS: 4.3242463436831802E-2",196 nM
same,potency estimated from few doses,CSNK1D; CATDS: 9.4015783065552402E-2,47.8 nM

# From publication PMC11062922 (Nature Chemical Biology, 2023)
